From PubChem
This is a sample that favours compounds with a hit; in the whole collection about 19% have one here.
HT1080 IDH1KD tx: toxicity to HT-1080 IDH1 knockdown cells (counter line). HT-1080 IDH1 knockdown viability, ATP luminescence, 48 h. Potency, µM (series often up to 46.1 µM), for inactives: top-dose activity, negative = toxicity, most hits filed as cytotoxic. 2% of 360,000 active. AID 686971;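 note: potency is the fitted concentration of half-maximal effect; 0% = DMSO wells and -100% = cell-free medium wells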
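Viability of IDH1-knockdown HT-1080 fibrosarcoma cells was assessed by CellTiter-Glo after 48 h at 37 °C with titrated compound; concentration-effect curves were classified by fit quality and response size.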
DT40 TDP1 no CPT: qHTS for Inhibitors of human tyrosyl-DNA phosphodiesterase 1 (TDP1): qHTS in cells in absence of CPT. DT40 Tdp1-/- hTDP1 cells, no CPT, ATP luminescence, 48 h. Potency, µM (top dose mostly 46.2 µM), inactives show top-dose activity change, negative = growth inhibition, most hits filed as inhibitors. 15% of 420,000 active; note: potency is the fitted concentration of half-maximal effect; nearly all actives have a fitted effect of over 55% in size
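A cellular qHTS used chicken DT40 cells lacking endogenous Tdp1 but carrying stably transfected human TDP1. Compounds were applied without camptothecin, and cell growth kinetics were judged by ATP-dependent luminescence after ≥48 hr.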
TDP1 cell CPT: growth inhibition of DT40 Tdp1-/-;hTDP1 cells with camptothecin (screen for TDP1 inhibitors). Potency, µM (series often up to 46.2 µM), for inactives: at the top dose activity change, negative = growth inhibition, actives largely listed as inhibitors. chicken DT40 Tdp1-/-;hTDP1 cells + 20 nM CPT, ATP luminescence, 48 h. 12% of 420,000 active; note: potency is the fitted concentration of half-maximal effect; nearly all actives have a fitted effect of over 55% in size
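Chicken DT40 Tdp1-/- cells complemented with human TDP1, 400 cells/well, exposed to compounds plus 20 nM camptothecin for at least 48 h at 37 C; viability read as ATP content by CellTiter-Glo luminescence.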
HT1080-NT tox: kills 2HG-producing HT-1080-NT fibrosarcoma cells; HT-1080-NT fibrosarcoma viability, CellTiter-Glo ATP luminescence, 48 h; Potency, µM (titrated, usually from 46.1 µM), inactives show at the highest dose activity, negative = less viability, hits mostly cytotoxic; 1.6% of 360,000 active;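 note: NT is the 2HG producing partner of a matched IDH1 knockdown line; potency is the fitted concentration of half-maximal effect; 0% = DMSO-treated cells and -100% = media-only wells without cells; nearly all actives have a fitted effect of over 55% in size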
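A 48-hour cytotoxicity screen used HT-1080-NT cells plated 2 hours before compound delivery. ATP-based CellTiter-Glo luminescence measured viability, normalized to DMSO and no-cell controls.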
IL-1B inflam inh: blocks inflammasome-driven IL-1 beta release | 4.7% of 360,000 active | THP-1 LPS/ATP IL-1B secretion, AlphaLISA, 16 h; active compounds read low | activity change, % at 57.5 µM; in the data active = activity change below about -50%; inconclusive = mostly about -30% to -49%
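THP-1 cells pretreated 1 hr with compounds (up to 57.5 uM final), then stimulated with LPS (250 ng/mL final) plus ATP (1.25 mM final); secreted IL-1B measured by AlphaLISA after 16 hr, decreased signal indicating inhibition.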
Numbers without * were called inactive; ? = inconclusive; nt = no result given; [ ] = remark or other dose. Unless noted, calls come from the whole dose curve; as a rule, active = well fitted curve in the direction sought with a large enough effect; inconclusive = small, poorly fitted or top-dose-only effect, or another doubt; inactive = no such curve, though single readings can be large; an effect the other way counts as inactive or inconclusive. Unless noted, % is set by controls: 0 for no effect and ±100 for the full control effect.

SMILES | HT1080 IDH1KD tx | DT40 TDP1 no CPT | TDP1 cell CPT | HT1080-NT tox | IL-1B inflam inh
O=C(CSc1ccc(F)cc1)NCC1(N2CCOCC2)CCCCC1 | 0% | ? | -5% | 5% | -10
COc1cccc(C(=O)Nc2ccc(NC(=O)c3cc4ccccc4o3)c(OC)c2)c1 | 2% | -17% | -24% | 2% | 0
CN(c1ccccc1)S(=O)(=O)c1ccc(NC(=O)c2ccc(F)cc2)cc1 | -19% | ? | -12% | -10% | -86*
O=C(N/N=C/c1c[nH]c2ccccc12)c1cc(-c2cccc3ccccc23)n[nH]1 | 8.2µM* | ? | ? | ? | -52*
Cc1ccc(Nc2nnc(-c3ccc(C)c(S(=O)(=O)N4CCN(C)CC4)c3)c3ccccc23)c(C)c1 | nt | 6.5µM* | 7.3µM* | nt | nt
Fc1ccccc1/C=N/n1c(COc2ccccc2)n[nH]c1=S | -2% | 0% | 9% | 2% | 18
CCn1c(=O)cc(SCC(=O)NCc2cccc(Cl)c2)c2ccccc21 | nt | 9.2µM* | ? | nt | nt
Cc1csc2nc(CSc3ccc(Cl)cc3)cn12 | -7% | 23µM* | ? | -1% | -91*
COc1ccc(-c2cc(=O)oc3cc(OCC(=O)Nc4ccc(CCO)cc4)ccc23)cc1 | -1% | 0.52µM* | 3.7µM* | -4% | 64
O=C(NCCOCCO)C(=O)Nc1c2c(nn1-c1ccc(F)cc1)CSC2 | nt | 1% | 7% | nt | nt
COc1ccc(OC(F)(F)F)cc1CC1(C)C(=O)Nc2ccc(S(=O)(=O)NC3CCCCC3)cc21 (stereo unspecified) | ? | ? | 21µM* | ? | -22
Cc1ccccc1OCC(=O)Nc1ccc(N2CCN(C)CC2)c(Cl)c1 | ? | 15µM* | ? | ? | ?
COc1ccc2c(c1)C(=O)N(c1ccc(C)cc1C)C(=O)C2(C)C | 0% | ? | -20% | 7% | -11
COc1cc(C(=O)Nc2ccc(S(=O)(=O)N3CCc4ccccc43)cc2)cc(OC)c1OC | -18% | 16µM* | ? | -6% | -11
COc1ccc(-c2cc(C(=O)Nc3c(C)nn(Cc4ccccc4)c3C)no2)cc1 | 16µM* | -28% | -23% | -27%[9.24 µM] | -1
Clc1ccccc1CNCc1ccc2c(c1)OCO2 | -6% | ? | ? | -12% | ?
Cc1sc(Nc2ccc([N+](=O)[O-])cc2)nc1-c1c(C)n(C)n(-c2ccccc2)c1=O | 15% | 23µM* | ? | 26% | -21
COc1ccc(-c2nc(CN3CCC(C(=O)N4CCOCC4)CC3)c(C)o2)cc1OC | 13% | 6% | 10% | -1% | -5
CN1CCN(C(=O)CCN2C(=O)/C(=C/c3cccc(Br)c3)SC2=S)CC1 | ? | 12µM* | ? | 15µM* | -76*
Cc1ccc(-n2nc3c(N4CCC(C(=O)NC5CCC(C)CC5)CC4)nnc(C)c3c2C)cc1 (stereo unspecified) | nt | 21µM* | 15µM* | nt | nt
O=C(Nc1cccc(S(=O)(=O)Nc2ccccc2Cl)c1)c1ccc(Cl)nc1 | -8% | 15µM* | 12µM* | -4% | 7
O=C(NC(=S)NC1CCS(=O)(=O)C1)c1ccccc1 (stereo unspecified) | 7% | 6% | 2% | 3% | -15
O=C(NCCNC(=O)c1cccnc1)c1ccc(Br)cc1 | 7% | 0% | -14% | 17% | 48
Cc1sc(NC(=O)CN(Cc2ccccc2)C(=O)C(C)C)c(C(N)=O)c1C | 5% | 1.2µM* | 1.8µM* | 9% | 25
C(=NN=C1c2ccccc2-c2ccccc21)c1c[nH]c2ccccc12 | ? | ? | ? | -10% | -103*
SMILES | HT1080 IDH1KD tx | DT40 TDP1 no CPT | TDP1 cell CPT | HT1080-NT tox | IL-1B inflam inh
CCOC(=O)c1sc(-c2ccc(C(F)(F)F)cc2)nc1O | 13% | ? | ? | 18% | -14
CCN1CCCC1CNC(=O)c1cnn(-c2ncc(C)c(-c3ccc(F)cc3)n2)c1C(C)C (stereo unspecified) | nt | -16% | -3%[9.04 µM] | nt | nt
Cc1ccc(S(=O)(=O)N2CCN(C(=O)CCc3nc4ccccc4c(=O)[nH]3)CC2)c(C)c1 | -23% | ? | ? | ? | ?
COc1ccc(OCC(=O)Nc2ccc(N3CCOCC3)c(Cl)c2)cc1 | -8% | -2% | -20% | 3% | -18
COc1ccccc1NC(=O)Cc1csc(NC(=S)Nc2ccc(C)cc2)n1 | 7.1µM* | ? | ? | 6.3µM* | 6
CC(=O)c1cccc(-n2c(=O)c3c4c(sc3n(Cc3cccc(C)c3)c2=O)CN(C(C)=O)CC4)c1 | nt | 15µM* | 16µM* | nt | nt
Cc1ccc(C)c(OCCCN2CCc3ccccc3C2)c1 | ? | ? | 12µM* | -30% | 7
CCCCC(c1nnnn1CCOC)N1CCN(c2cccc(OC)c2)CC1 (stereo unspecified) | 10% | -24% | -28% | 11% | -3
Cn1cnc(S(=O)(=O)N2CCCC(C(=O)NCc3ccc(Cl)cc3)C2)c1 (stereo unspecified) | nt | 2% | 1% | nt | nt
COc1ccc(-c2ccc(CN3C(CC(C)C)C(=O)N(Cc4cn(CCC5OCCCO5)nn4)CCS3(=O)=O)cc2)cc1OC (stereo unspecified) | -14% | ? | 13µM* | -7% | 1
COc1ccc(/C=C\C(=O)O[C@@H]2C(O)C(O[C@@H]3OC(C)[C@H](O[C@@H]4OCC(O[C@H]5O[C@H](CO)[C@@H](O)C(O)C5O)C(O)C4O)C(O)C3O)[C@H](OC(=O)[C@]34CCC(C)(C)C[C@@H]3C3=CCC5[C@@]6(C)CC(O)C(O[C@@H]7OC(CO)C(O)[C@H](O)[C@H]7O)[C@@](C)(C(=O)O)C6CC[C@@]5(C)[C@]3(CO)CC4)O[C@H]2C)cc1 (stereo partly specified) | 21µM* | 5.2µM* | 3.7µM* | ? | -97*
CC(=O)Cc1nsc(NC(=O)c2ccco2)n1 | 6% | ? | -16% | 3% | -5
COc1ccccc1-c1nc(S(=O)(=O)c2ccccc2)c(N2CCC(C)CC2)o1 | nt | 3.7µM* | 23µM* | nt | nt
CCc1ccc(NS(=O)(=O)c2[nH]ncc2C(=O)OC)cc1 | nt | ? | -16% | nt | nt
CCOC(=O)N1CCN(C(=O)CN2C(=O)COc3ccc(C(C)(C)C)cc32)CC1 | 8% | -17% | -18% | -7% | -8
Cc1ccc(-n2[nH]c(C)c(/C=N/n3c(C)nc4ccccc4c3=O)c2=O)cc1 | 11µM* | 23µM* | 6.5µM* | 18µM* | 37
Cc1ccc(C2CC(=O)Nc3cc4c(cc32)OCO4)o1 (stereo unspecified) | -24% | -23% | ? | -15% | -10
CCOC(=O)[C@@H]1[C@H]2COc3ccc(Br)cc3[C@H]2N2C(=O)N(c3ccc(F)cc3)C(=O)[C@@]12C | 5% | ? | -27% | -3% | 12
O=C(CN1CCN(C(=O)c2ccco2)CC1)Nc1cccc([N+](=O)[O-])c1 | 7% | ? | -27% | 0% | -1
CC(C)=CCc1c2c(c(O)c3c(=O)c(O)c(-c4ccccc4)oc13)C=CC(C)(C)O2 | nt | -10% | -6% | nt | nt
O=C(NCC1CC1)C1(C(F)(F)F)CC(CCc2ccccc2)CCCO1 (stereo unspecified) | -7% | 21µM* | 21µM* | -17% | -2
CCOC(=O)C1CCN(C(=S)Nc2ccccc2)CC1 | -6% | 8% | ? | 0% | -2
COc1cc(CNC2CCCC2)cc(Cl)c1OCc1ccc(F)cc1 | 21µM* | 15µM* | ? | 16µM* | ?
